Structures are written as SMILES. For some of these results: Measured potencies and affinities stand elsewhere.

Design in all cases: scale not given: direction of the effect not stated beside the values
The target of experiment [1] is Protein translocase subunit SecA (Escherichia coli (strain K12)) (UniProt P10408). The experiment is described as follows: Assay to Identify E. coli SecA ATPase Inhibitors. The class given is functional. The conditions noted are these: 30 µM.
The target in experiment [2] is T1, Ubiquitin-activating enzyme e1, putative (Leishmania donovani (strain BPK282A1)) (UniProt E9BSI1).
T1 sequence (whole entry): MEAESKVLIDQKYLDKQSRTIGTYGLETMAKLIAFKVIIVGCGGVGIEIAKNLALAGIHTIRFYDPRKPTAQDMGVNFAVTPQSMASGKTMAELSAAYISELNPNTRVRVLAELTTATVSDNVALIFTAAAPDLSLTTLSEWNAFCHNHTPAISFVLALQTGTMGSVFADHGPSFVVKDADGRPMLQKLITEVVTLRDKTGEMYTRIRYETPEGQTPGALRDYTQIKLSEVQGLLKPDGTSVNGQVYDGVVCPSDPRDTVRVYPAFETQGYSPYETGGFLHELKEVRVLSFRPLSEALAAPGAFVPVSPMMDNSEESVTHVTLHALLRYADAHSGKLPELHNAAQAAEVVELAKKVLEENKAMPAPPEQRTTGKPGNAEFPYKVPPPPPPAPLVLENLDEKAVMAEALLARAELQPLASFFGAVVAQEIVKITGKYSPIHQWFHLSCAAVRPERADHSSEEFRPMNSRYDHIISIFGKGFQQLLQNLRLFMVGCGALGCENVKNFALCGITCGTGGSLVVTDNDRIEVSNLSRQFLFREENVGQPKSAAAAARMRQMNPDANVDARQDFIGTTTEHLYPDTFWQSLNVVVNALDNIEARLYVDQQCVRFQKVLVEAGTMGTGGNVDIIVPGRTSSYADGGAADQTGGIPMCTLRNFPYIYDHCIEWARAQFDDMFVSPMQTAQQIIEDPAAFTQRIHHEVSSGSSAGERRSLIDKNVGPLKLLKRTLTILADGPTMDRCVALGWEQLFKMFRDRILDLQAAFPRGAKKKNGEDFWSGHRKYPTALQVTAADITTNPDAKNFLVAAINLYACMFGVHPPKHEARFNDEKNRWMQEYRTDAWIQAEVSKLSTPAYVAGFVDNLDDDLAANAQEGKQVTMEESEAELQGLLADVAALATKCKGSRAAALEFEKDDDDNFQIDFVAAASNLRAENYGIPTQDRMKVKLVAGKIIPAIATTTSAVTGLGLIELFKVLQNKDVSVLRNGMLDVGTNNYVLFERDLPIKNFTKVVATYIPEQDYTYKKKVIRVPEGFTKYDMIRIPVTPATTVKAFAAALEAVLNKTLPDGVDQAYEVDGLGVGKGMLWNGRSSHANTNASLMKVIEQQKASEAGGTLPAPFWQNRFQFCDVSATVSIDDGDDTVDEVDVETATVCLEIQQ
Description: Leishmania donovani Ubiquitin Activating Enzyme (LdE1). The class given is functional. The conditions noted are these: 30 µM.

Experiment [3] addresses AMP-activated protein kinase, AMPK (Homo sapiens) (UniProt P54646+O43741+P54619+Q9UGJ0+Q9Y478+Q13131+Q9UGI9). Description: AMP-dependent Kinase enzyme assay. An in vitro enzyme assay that detects ADP turnover that is directly proportional to AMPK activity. This uses naive AMPK that is activated during the assay with MK-8722. The conditions noted are these: 30 µM. The class given is functional.

Experiment [4] has as its target Sialic acid-binding Ig-like lectin 9 (Homo sapiens) (UniProt Q9Y336). The experiment is described as follows: Hs-Siglec9 ALPHAscreen SOP 20170721. To be noted: 10 µM. Background: Bead proximity is the source of the signal in Alpha formats.
Experiment [5] deals with Trypanosoma cruzi. Description: Trypanosoma cruzi phosphomannomutase and mannose-1-phosphate guanylyltransferase assay. The class given is functional. To be noted: 10 µM.
Experiment [6] addresses T2, Arginase-2, mitochondrial (Homo sapiens) (UniProt P78540).
T2 sequence (whole entry): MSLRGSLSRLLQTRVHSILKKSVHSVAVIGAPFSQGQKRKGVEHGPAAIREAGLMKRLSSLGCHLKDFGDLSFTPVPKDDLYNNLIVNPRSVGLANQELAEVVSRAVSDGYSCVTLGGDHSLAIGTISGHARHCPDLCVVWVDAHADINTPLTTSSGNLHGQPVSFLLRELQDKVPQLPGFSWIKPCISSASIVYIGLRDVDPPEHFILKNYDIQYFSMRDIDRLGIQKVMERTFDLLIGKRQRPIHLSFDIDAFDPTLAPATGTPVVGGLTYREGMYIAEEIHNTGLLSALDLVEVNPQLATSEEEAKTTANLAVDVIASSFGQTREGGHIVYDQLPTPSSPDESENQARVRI
Description: in vitro enzyme assay to detect the production of urea directly proportional to the activity of Arginase II. Also: in the data most compounds retested in dose-response had high values. The format is functional. To be noted: 33.3 µM.

Experiment [7] addresses T3, Proteasome subunit beta (Trypanosoma cruzi) (UniProt O96673).
T3 sequence (whole entry): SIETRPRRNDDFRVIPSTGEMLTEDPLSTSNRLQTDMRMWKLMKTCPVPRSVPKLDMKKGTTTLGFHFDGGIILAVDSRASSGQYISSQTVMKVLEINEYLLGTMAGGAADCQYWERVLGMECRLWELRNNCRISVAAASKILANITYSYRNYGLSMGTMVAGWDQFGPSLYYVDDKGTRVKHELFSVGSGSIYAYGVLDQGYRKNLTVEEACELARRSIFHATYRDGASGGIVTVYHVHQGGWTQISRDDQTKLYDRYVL
Description: Trypanosoma cruzi proteasome chymotrypsin-like activity (TcProtChymo) assay. Also: in the data most compounds retested in dose-response had high values. The format is functional. To be noted: 9.37 µM.

The species named for experiment [8] is Homo sapiens. The experiment is described as follows: To identify inhibition of the IFN signalling (Jak-Stat) pathway via expression of an eGFP reporter gene under the control of an IFN-stimulated response element (ISRE) containing MxA promoter. The class given is functional. To be noted: 30 µM. (In general: In a reporter assay the amount or activity of a reporter protein is the signal.)

For experiment [9], the target named is T4, Tyrosyl-tRNA synthetase, putative (Trypanosoma cruzi (strain CL Brener)) (UniProt Q4DSP6).
T4 sequence (whole entry): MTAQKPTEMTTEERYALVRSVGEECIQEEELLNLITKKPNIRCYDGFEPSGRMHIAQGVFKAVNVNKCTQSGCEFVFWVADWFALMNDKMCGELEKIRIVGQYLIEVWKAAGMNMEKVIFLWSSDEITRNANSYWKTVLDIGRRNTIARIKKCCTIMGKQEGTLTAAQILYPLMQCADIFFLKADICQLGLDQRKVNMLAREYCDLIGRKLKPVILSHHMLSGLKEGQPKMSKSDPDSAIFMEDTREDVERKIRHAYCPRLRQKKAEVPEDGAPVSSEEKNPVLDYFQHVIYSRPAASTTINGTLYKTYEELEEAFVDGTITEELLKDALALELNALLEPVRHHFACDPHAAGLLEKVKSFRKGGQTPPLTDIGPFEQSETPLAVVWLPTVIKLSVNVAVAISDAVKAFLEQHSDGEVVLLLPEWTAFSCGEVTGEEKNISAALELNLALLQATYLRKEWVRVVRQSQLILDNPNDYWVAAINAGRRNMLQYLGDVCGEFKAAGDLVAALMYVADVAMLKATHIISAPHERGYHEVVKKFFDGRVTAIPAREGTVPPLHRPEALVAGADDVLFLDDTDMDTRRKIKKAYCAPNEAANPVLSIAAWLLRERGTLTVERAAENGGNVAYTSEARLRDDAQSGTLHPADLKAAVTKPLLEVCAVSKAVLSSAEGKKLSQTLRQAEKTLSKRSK
Description: Trypanosoma cruzi tyrosyl tRNA synthetase (TcYRS) _High Tyrosine SOP. Also: in the data most compounds retested in dose-response had high values. The format is functional. The conditions noted are these: 30 µM.

Experiment [10] concerns the target T4, Tyrosyl-tRNA synthetase, putative (Trypanosoma cruzi (strain CL Brener)). The experiment is described as follows: Trypanosoma cruzi tyrosyl tRNA synthetase (TcYRS) SOP. The class given is functional. The conditions noted are these: 30 µM.
For experiment [11], the target named is Chromo domain-containing protein 1 (Saccharomyces cerevisiae (strain ATCC 204508 / S288c) (Baker's yeast)) (UniProt P32657). Description: ScCHD-1 Enzyme Inhibition Assay. Also: in the data most compounds retested in dose-response had high values. The format is functional. To be noted: 30 µM.
Sequence of Chromo domain-containing protein 1 (Saccharomyces cerevisiae (strain ATCC 204508 / S288c) (Baker's yeast)) (P32657 whole entry, the tested form may be a part): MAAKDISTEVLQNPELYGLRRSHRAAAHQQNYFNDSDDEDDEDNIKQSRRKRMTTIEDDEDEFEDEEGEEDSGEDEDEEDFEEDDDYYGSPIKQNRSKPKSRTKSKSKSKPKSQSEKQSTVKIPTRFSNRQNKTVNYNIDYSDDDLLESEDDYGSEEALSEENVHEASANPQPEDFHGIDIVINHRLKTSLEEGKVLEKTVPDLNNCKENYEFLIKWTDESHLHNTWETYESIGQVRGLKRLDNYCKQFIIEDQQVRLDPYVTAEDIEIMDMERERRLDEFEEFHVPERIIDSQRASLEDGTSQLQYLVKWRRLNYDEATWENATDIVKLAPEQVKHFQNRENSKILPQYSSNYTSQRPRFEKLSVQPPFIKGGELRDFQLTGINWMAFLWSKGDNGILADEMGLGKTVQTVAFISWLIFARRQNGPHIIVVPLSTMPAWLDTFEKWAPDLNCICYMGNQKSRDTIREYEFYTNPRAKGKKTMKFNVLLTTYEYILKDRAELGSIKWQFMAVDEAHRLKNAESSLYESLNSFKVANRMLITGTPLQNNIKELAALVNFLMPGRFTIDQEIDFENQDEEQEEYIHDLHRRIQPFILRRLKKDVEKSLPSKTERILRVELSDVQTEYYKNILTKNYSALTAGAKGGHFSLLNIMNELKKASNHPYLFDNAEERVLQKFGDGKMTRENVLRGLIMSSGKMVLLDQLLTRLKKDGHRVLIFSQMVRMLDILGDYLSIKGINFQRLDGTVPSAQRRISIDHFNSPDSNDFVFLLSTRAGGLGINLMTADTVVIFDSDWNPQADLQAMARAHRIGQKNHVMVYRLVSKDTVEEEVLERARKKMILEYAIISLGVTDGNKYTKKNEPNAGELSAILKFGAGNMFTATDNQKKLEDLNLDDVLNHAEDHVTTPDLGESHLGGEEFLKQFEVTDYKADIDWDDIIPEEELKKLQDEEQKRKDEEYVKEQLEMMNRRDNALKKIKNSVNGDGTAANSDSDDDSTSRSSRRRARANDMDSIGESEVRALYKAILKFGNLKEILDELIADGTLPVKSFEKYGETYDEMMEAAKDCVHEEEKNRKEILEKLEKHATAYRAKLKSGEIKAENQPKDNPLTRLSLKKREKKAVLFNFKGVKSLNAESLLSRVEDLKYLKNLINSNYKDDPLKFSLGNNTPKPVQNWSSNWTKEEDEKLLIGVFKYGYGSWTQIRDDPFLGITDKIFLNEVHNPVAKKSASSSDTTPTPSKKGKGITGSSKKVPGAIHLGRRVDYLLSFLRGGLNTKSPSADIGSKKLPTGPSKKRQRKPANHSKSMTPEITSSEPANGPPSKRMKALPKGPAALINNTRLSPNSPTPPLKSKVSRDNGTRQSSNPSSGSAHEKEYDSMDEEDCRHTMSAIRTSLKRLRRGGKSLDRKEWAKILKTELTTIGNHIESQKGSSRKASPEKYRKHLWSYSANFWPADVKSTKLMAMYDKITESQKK

Sequence of Sialic acid-binding Ig-like lectin 9 (Homo sapiens) (Q9Y336 whole entry): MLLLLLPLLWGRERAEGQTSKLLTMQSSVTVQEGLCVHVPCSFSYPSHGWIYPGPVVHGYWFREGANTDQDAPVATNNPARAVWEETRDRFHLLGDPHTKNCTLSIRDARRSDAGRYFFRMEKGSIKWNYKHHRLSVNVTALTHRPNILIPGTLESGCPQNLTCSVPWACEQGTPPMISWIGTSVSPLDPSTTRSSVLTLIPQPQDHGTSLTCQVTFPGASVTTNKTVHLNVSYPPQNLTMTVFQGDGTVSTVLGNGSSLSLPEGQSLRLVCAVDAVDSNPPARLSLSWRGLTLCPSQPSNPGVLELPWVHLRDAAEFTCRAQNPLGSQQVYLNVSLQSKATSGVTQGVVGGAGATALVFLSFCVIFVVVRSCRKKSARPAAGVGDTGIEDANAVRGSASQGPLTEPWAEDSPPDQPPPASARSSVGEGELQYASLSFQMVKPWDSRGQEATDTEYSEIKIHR
Sequence of Protein translocase subunit SecA (Escherichia coli (strain K12)) (P10408 whole entry): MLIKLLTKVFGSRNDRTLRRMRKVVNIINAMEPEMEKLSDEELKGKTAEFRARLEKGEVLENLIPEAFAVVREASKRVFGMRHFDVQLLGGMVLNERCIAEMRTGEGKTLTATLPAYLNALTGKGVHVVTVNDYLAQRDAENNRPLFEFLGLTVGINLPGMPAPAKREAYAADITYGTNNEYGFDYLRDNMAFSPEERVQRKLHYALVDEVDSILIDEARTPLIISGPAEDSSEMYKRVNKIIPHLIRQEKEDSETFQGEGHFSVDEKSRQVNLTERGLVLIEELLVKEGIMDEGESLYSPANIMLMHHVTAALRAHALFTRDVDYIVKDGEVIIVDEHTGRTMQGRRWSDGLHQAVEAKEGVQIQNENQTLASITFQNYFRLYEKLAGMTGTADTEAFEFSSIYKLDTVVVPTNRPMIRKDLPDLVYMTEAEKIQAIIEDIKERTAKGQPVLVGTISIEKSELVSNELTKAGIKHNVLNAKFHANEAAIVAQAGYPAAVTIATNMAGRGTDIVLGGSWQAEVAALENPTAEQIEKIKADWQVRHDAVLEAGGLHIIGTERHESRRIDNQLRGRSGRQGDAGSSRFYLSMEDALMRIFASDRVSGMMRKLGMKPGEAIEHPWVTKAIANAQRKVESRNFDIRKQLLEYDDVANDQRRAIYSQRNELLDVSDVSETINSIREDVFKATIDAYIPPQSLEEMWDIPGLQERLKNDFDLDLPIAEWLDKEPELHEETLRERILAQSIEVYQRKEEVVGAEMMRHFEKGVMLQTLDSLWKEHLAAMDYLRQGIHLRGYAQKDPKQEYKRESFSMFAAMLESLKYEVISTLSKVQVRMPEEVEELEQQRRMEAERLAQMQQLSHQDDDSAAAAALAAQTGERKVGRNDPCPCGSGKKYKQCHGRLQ

In the case of `COc1c(CNC2CCN(C(C)(C)C)CC2)c(C(C)C)nn1C`, the Percent Effect was -3.54% in experiment [1]; 10.5% in [2]; -6.9% in [3]; -3.36% in experiment [4]; 6.07% in experiment [5]; -2.52% in experiment [6]. Also, the Percent Effect is 4.65% in experiment [7]; -8.8% in experiment [8]; 12.3% in experiment [9]; 16.1% in experiment [10]; -1.24% in experiment [11].
As to `CN(C)C(=O)CC1CC2(CCNCC2)c2cc(F)ccc21` (stereo not drawn), the Percent Effect in experiment [1] is -1.58%; in experiment [2], -5.41%; in [3], 8.49%; in experiment [4], -3.96%; in [5], -6.35%; in [6], -2.23%. Further, the Percent Effect in experiment [7] was 21%; in [8] it was -0.894%; in experiment [9], -2.16%; in experiment [10], 0%; in experiment [11], 1.02%.
For `O=C1NCCCCC1Sc1nnc(C2CC2)n1C1CC1` (stereo not drawn), the Percent Effect was 1.19% in experiment [1]; 11% in experiment [2]; -3.07% in [3]; -9.6% in experiment [4]; 3.72% in [5]; 8.64% in experiment [6]. For the same molecule, the Percent Effect in experiment [7] was 18.5%; in experiment [8], 23.5%; in [9], 5.38%; in experiment [10], 15%; in [11] it was -13.5%.
For `COCCCn1ccnc1-c1cnc(OC)nc1`, the Percent Effect in [1] was -0.0522%; in experiment [2], 5.41%; in [3], -3.25%; in [4], 0.687%; in experiment [5], -0.386%; in [6], -3.33%. The Percent Effect in experiment [7] was 21.6%; in experiment [8] it was -18.9%; in experiment [9], 6.88%; in experiment [10], 4.88%; in experiment [11], -3.88%.
Turning to `CC1c2ncc(Cn3cncn3)n2CCN1C(=O)C1CCOCC1` (stereo not drawn), the Percent Effect in [1] was -4.07%; in [2], 10.7%; in [3], -5.52%; in [4] it was 0.0625%; in [5], 4.83%; in [6], -56.5%. The Percent Effect in experiment [7] was 5.13%; in [8] it was -14.3%; in experiment [9] it was 3.12%; in experiment [10], 7.5%; in experiment [11], -6.18%.
In the case of `COc1ccc(F)c(CN2CCC(c3cc(O)nc(C)n3)C2)c1` (stereo not drawn), the Percent Effect in experiment [1] was -8.36%; in experiment [2], 23%; in experiment [3], -0.897%; in [4], -0.78%; in experiment [5], 5.93%; in [6], -3.94%. For the same molecule, the Percent Effect was 15.3% in experiment [7]; 11.7% in [8]; 5.38% in [9]; 14.3% in [10]; -15% in experiment [11].
On to `CC(C)(C)C(=O)N1CCC2(COCc3cnc(N4CCOCC4)nc32)C1` (stereo not drawn), for which the Percent Effect was -4.89% in [1]; 4% in [2]; 3.79% in experiment [3]; 6.02% in experiment [4]; -2.36% in experiment [5]; -7.57% in experiment [6]. In addition, the Percent Effect is 9.06% in experiment [7]; -1.15% in experiment [8]; 2.12% in [9]; 2.56% in experiment [10]; -1.68% in experiment [11].
On to `COCCN1CCC(NCc2ccc(C#N)cc2)C1` (stereo not drawn), for which the Percent Effect in experiment [1] is -8.38%; in experiment [2], 0%; in [3], -5.29%; in experiment [4] it was 8.39%; in experiment [5] it was 9.55%; in [6], 4.98%. For the same molecule, the Percent Effect in experiment [7] is 1.86%; in experiment [8], 2.29%; in [9], 8.74%; in experiment [10], 21.9%; in experiment [11], -10.6%.
